Assay results: PubChem BioAssay (Tox21)
“And” between values parts separate entries of the source, which are not always exact repeats. Equal entries are not always repeated. Records with an inconclusive call do not appear. Entries that show only a call come without a potency. A number with no mark means an inactive call. The source made the active and inactive calls. Calls come from the whole dose curve; as a rule, active = well fitted curve in the direction sought with a large enough effect in the repeat runs; inconclusive = weak or mixed curves; inactive = no such curve, though single readings can be large; an effect the other way counts as inactive or inconclusive.

Key:
[1] = target: Cytochrome P450 2C9 (Homo sapiens) (UniProt P11712); assay: Cytochrome P450 Family 2 Subfamily C Member 9 (CYP2C9) small molecule antagonists: luciferase reporter qHTS assay (AID 1671198); for activity change, negative = inhibition: series mostly up to about 120 µM
Cytochrome P450 2C9 (Homo sapiens), sequence (P11712 whole entry, looked up): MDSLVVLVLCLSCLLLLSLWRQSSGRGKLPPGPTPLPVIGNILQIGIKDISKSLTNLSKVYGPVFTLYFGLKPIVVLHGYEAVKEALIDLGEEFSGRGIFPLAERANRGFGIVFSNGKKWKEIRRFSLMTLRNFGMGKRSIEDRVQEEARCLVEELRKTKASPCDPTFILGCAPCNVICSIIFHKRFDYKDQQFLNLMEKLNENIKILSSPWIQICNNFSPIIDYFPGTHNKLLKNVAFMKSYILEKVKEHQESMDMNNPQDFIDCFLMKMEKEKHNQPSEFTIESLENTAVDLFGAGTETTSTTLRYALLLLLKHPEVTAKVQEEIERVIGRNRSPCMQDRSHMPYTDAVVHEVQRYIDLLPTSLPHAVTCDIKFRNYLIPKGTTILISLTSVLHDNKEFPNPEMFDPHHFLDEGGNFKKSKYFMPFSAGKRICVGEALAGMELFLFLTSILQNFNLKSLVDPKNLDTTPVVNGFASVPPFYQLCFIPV
How it was run: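 P450-Glo proluciferin substrate with CYP2C9 enzyme; 10 min RT preincubation, then NADPH regeneration 1 h at 37C; luciferin detection reagent 20 min RT, luminescence in relative luminescence units.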

[2] = target: Voltage-gated inwardly rectifying potassium channel KCNH2 (Homo sapiens) (UniProt Q12809); assay: Human Ether-a-go-go-Related Gene (hERG) channel small molecule antagonists: fluorescence cell-based qHTS assay (AID 1671200);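 for activity change, negative = inhibition: hERG-expressing U2OS cells given a thallium stimulus after FluxOR II dye loading; series mostly up to about 77 µM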
Voltage-gated inwardly rectifying potassium channel KCNH2 (Homo sapiens), sequence (Q12809 whole entry, looked up): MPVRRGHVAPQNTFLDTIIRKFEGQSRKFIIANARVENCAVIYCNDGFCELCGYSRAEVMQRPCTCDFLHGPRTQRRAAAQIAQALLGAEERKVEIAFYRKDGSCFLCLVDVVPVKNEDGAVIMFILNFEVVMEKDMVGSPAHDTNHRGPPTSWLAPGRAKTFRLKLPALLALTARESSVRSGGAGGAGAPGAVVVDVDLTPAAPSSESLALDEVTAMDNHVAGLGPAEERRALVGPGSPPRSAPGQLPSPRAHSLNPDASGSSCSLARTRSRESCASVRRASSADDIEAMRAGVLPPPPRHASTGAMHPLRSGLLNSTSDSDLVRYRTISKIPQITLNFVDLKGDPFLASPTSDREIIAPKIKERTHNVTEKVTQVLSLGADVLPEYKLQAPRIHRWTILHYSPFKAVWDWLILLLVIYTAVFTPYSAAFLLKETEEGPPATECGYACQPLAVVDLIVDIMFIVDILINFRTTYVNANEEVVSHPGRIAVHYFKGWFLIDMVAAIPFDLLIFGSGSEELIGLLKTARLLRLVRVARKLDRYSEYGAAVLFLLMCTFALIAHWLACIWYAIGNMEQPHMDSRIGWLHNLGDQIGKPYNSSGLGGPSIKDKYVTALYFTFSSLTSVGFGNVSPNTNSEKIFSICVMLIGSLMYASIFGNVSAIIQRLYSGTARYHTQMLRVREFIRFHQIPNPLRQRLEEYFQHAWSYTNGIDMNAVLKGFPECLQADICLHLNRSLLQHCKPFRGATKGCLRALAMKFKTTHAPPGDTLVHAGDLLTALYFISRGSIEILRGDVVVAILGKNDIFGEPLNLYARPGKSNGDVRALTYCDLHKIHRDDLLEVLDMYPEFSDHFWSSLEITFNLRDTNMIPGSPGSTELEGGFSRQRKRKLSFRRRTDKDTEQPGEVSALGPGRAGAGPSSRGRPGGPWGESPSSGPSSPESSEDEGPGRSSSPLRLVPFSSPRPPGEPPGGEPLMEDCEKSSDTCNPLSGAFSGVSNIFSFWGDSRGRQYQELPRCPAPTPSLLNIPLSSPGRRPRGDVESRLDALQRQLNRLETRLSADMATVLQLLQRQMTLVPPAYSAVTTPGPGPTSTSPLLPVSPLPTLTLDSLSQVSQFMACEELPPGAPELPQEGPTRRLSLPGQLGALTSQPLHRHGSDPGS
How it was run: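 Quantitative HTS in hERG-U2OS cells: thallium entry through the channel reports activity, read as continuous 480/540 nm fluorescence over 2 min after stimulus addition.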

[3] = target: Cytochrome P450 3A4 (Homo sapiens) (UniProt P08684); assay: Cytochrome P450 Family 3 Subfamily A Member 4 (CYP3A4) small molecule antagonists: luciferase reporter qHTS assay (AID 1671201); for activity change, negative = inhibition: series mostly up to about 120 µM
Cytochrome P450 3A4 (Homo sapiens), sequence (P08684 whole entry, looked up): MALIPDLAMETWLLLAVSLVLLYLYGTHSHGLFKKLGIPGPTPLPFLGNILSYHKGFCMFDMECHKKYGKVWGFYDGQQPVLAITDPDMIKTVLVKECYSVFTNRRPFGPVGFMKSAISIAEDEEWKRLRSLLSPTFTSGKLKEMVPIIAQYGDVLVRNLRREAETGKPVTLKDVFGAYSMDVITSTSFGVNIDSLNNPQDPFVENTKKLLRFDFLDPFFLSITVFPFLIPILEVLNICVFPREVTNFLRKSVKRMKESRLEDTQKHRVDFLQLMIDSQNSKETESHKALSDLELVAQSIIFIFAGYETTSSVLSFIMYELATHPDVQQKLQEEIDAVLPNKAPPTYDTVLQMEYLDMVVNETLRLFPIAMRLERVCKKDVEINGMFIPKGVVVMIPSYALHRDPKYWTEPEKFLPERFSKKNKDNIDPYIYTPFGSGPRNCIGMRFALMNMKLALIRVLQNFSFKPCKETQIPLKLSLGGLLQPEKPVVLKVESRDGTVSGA
How it was run: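 Inhibition of CYP3A4 is measured as loss of light: the enzyme converts a proluciferin substrate to luciferin, detected luminescently. Reaction ran 1 h at room temperature with NADPH regeneration after a 10 min compound preincubation.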

[4] = target: Cytochrome P450 1A2 (Homo sapiens) (UniProt P05177); assay: Cytochrome P450 Family 1 Subfamily A Member 2 (CYP1A2) small molecule antagonists: luciferase reporter qHTS assay (AID 1671199); for activity change, negative = inhibition: series mostly up to about 120 µM
Cytochrome P450 1A2 (Homo sapiens), sequence (P05177 whole entry, looked up): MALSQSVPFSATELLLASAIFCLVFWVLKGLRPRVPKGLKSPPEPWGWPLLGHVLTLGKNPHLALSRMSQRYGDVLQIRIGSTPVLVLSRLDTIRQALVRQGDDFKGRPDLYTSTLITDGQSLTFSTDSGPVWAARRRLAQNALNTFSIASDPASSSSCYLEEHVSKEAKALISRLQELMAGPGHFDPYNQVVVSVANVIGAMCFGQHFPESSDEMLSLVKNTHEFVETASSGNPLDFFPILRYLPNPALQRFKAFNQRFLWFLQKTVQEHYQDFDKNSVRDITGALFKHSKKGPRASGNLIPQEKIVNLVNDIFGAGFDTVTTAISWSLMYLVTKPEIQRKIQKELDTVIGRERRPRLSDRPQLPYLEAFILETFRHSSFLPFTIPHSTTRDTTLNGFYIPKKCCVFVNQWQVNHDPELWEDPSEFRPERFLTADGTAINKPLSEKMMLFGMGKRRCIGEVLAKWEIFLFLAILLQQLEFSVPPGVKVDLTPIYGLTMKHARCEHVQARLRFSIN
How it was run: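 Steps: enzyme-substrate mix dispensed; test compounds and furafylline control pinned in; 10 min room temperature; NADPH regeneration solution added, 1 h; reaction stopped with luciferin detection reagent; luminescence read after 20 min.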
Note: nearly all actives have a fitted effect of over 50% in size.
Potency is the fitted concentration of half-maximal effect.

Question: What does the source list for `O=C1OC2(c3ccc(O)cc3Oc3cc(O)ccc32)c2ccc(N=C=S)cc21`?
Answer: Potency [1]: 72.3 µM (active); Potency [2]: inactive; Potency [3]: inactive

Question: What does the source list for `CC1=CCC(=C(C)C)CC1`?
Answer: Potency [1]: 39.9 µM (active); Potency [2]: inactive; Potency [3]: 20 µM (active)

Question: For `CCC(COC(=O)CCS)(COC(=O)CCS)COC(=O)CCS`, which Potency [1] is on record?
Answer: The Potency was 28.3 µM (active).

Question: What about the Potency [3] of the same compound?
Answer: Its Potency is 3.56 µM (active).

Question: How did the Potency [1] turn out when `CCCCCCCCCCCC(=O)OCC(C)OC(=O)CCCCC(=O)O` (centres undefined) was run?
Answer: The Potency was 7.76 µM (active).

Question: And the Potency [2]?
Answer: The Potency was “inactive”.

Question: And the Potency [3]?
Answer: The Potency was 8.71 µM (active).

Question: With `COC(C)=O` as the compound, how does the Potency [1] read?
Answer: Its Potency is “inactive”.

Question: What about the Potency [2] of the same compound?
Answer: The Potency was “inactive”.

Question: And the Potency [3]?
Answer: The Potency was “inactive”.

Question: What does the source list for `CC(C)CCOC(=O)/C=C/c1ccccc1`?
Answer: Potency [1]: 40.1 µM (active); Potency [4]: 22.5 µM (active); Potency [3]: inactive

Question: Which results are given for `CC1(C)[C@@H](O)CC[C@]2(C)[C@H]3C(=O)C=C4[C@@H]5C[C@@](C)(C(=O)O)CC[C@]5(C)CC[C@@]4(C)[C@]3(C)CC[C@@H]12`?
Answer: Potency [1]: inactive; Potency [4]: inactive; Potency [3]: inactive

Question: Which results are given for `CC(C)(C)C1CCC(=O)CC1`?
Answer: Potency [1]: inactive; Potency [2]: inactive; Potency [3]: inactive

Question: With `CN(C)c1ccc(C(=C2C=CC(=[N+](C)C)C=C2)c2ccc(N(C)C)cc2)cc1` as the compound, how does the Potency [4] read?
Answer: The Potency was 11.2 µM (active) and 20 µM (active) and 10.2 µM (active).

Question: What about the Potency [2] of the same compound?
Answer: Its Potency is 3.45 µM (active) and 3.47 µM (active) and 2.68 µM (active).

Question: With `Cc1cc(C(C)(C)C)cc(C)c1CC1=NCCN1` as the compound, how does the Potency [1] read?
Answer: The Potency was “inactive”.

Question: And the Potency [4]?
Answer: The Potency was “inactive”.

Question: And the Potency [3]?
Answer: The Potency was “inactive”.

Question: Which results are given for `CN(C)CCN1CCN(c2cccc(Cl)c2)C1=O`?
Answer: Potency [1]: inactive; Potency [2]: inactive; Potency [3]: inactive

Question: With `O=C(O)c1cc(N=Nc2ccc([N+](=O)[O-])cc2)ccc1O` as the compound, how does the Potency [1] read?
Answer: The Potency was 34.9 µM (active).

Question: And the Potency [2]?
Answer: The Potency was “inactive”.

Question: Which Potency [1] does the source give for `O=C(/C=C/c1ccccc1)OC/C=C/c1ccccc1` here?
Answer: Its Potency is 31.7 µM (active).

Question: And the Potency [4]?
Answer: Its Potency is 28.3 µM (active).

Question: What about the Potency [3] of the same compound?
Answer: Its Potency is “inactive”.

Question: What does the source list for `CCO[Si](OCC)(OCC)OCC`?
Answer: Potency [1]: inactive; Potency [2]: inactive; Potency [3]: inactive

Question: For `CCCC[P+](C)(CCCC)CCCC`, which Potency [1] is on record?
Answer: The Potency was “inactive”.

Question: And the Potency [4]?
Answer: The Potency was “inactive”.

Question: And the Potency [3]?
Answer: Its Potency is “inactive”.

Question: Which results are given for `CC(C)Cn1cnc2c(N)nc3ccccc3c21`?
Answer: activity change, negative = inhibition [1]: -3.29% [at 23.6 µM]; activity change, negative = inhibition [2]: -8.33% [at 15.8 µM]; activity change, negative = inhibition [3]: 54.2% [at 23.6 µM]

Question: With `NC[C@H]1O[C@H](O[C@H]2[C@H](O[C@@H]3O[C@H](CO)[C@@H](O)[C@H]3O)C(O)[C@H](N)C[C@@H]2N)[C@H](N)[C@@H](O)[C@@H]1O` (some centres undefined) as the compound, how does the activity change, negative = inhibition [1] read?
Answer: Its activity change, negative = inhibition is 2.46% [at 10.5 µM].

Question: What about the activity change, negative = inhibition [2] of the same compound?
Answer: Its activity change, negative = inhibition is -0.219% [at 6.97 µM].

Question: What does the source list for `CC(C)OC(=O)C(O)(CC(=O)O)CC(=O)O`?
Answer: Potency [1]: 35.6 µM (active); Potency [2]: inactive; Potency [3]: inactive

Question: For `CCC(C)(CCC(C)C)C(=O)[O][Sn]([CH3])([CH3])[O]C(=O)C(C)(CC)CCC(C)C` (centres undefined), which Potency [1] is on record?
Answer: Its Potency is 25.2 µM (active).

Question: What about the Potency [2] of the same compound?
Answer: Its Potency is “inactive”.

Question: What about the Potency [3] of the same compound?
Answer: The Potency was “inactive”.

Question: `CCOC(=O)c1ccc(C2CCC(NC[C@H](O)COc3ccc(O)c(NS(C)(=O)=O)c3)CC2)cc1` (some centres undefined) was tested. Which Potency [1] did it give?
Answer: Its Potency is 5.84 µM (active).

Question: And the Potency [4]?
Answer: Its Potency is “inactive”.

Question: And the Potency [3]?
Answer: Its Potency is “inactive”.

Question: Which results are given for `CCCCOC(=O)CO`?
Answer: Potency [1]: inactive; Potency [2]: inactive; Potency [3]: inactive

Question: `COc1cccc(OC)c1C(=O)O` was tested. Which Potency [1] did it give?
Answer: Its Potency is “inactive”.

Question: And the Potency [2]?
Answer: Its Potency is “inactive”.

Question: And the Potency [3]?
Answer: Its Potency is “inactive”.

Question: For `CCCCCCCCCCCCCCCC[N+](C)(C)CC`, which Potency [4] is on record?
Answer: The Potency was “inactive”.

Question: Which results are given for `Nc1ccc(Oc2ccc(Cl)cc2)cc1`?
Answer: Potency [1]: 12.4 µM (active); Potency [4]: 34.8 µM (active); Potency [3]: 17.5 µM (active)

Question: What does the source list for `CCCCCCC1CCCC(=O)O1` (centres undefined)?
Answer: Potency [1]: 25.2 µM (active); Potency [2]: inactive; Potency [3]: inactive

Question: Which results are given for `CC1(C)CC(O)CC(C)(C)N1`?
Answer: Potency [1]: inactive; Potency [2]: inactive; Potency [3]: inactive

Question: What does the source list for `O=c1c(O)c(-c2ccc(O)cc2O)oc2cc(O)cc(O)c12`?
Answer: Potency [1]: 21.1 µM (active); Potency [2]: inactive; Potency [3]: inactive

Question: `Cc1ccc(O)c(O)c1` was tested. Which Potency [1] did it give?
Answer: The Potency was “inactive”.

Question: What about the Potency [2] of the same compound?
Answer: The Potency was “inactive”.

Question: Which results are given for `OC1CCCc2ccccc21` (centres undefined)?
Answer: Potency [1]: inactive; Potency [2]: inactive; Potency [3]: inactive

Question: `Cc1c(C)c2c(c(C)c1OC(=O)c1cccnc1)CC[C@@](C)(CCC[C@H](C)CCC[C@H](C)CCCC(C)C)O2` was tested. Which Potency [1] did it give?
Answer: The Potency was “inactive”.

Question: And the Potency [2]?
Answer: The Potency was “inactive”.

Question: And the Potency [3]?
Answer: Its Potency is “inactive”.

Question: With `Cc1ccc(N/N=c2\c(=O)cc/c(=N\Nc3ccc(S(=O)(=O)O)cc3)c2=O)c(C)c1` as the compound, how does the Potency [1] read?
Answer: The Potency was 35.6 µM (active).

Question: What about the Potency [2] of the same compound?
Answer: Its Potency is “inactive”.

Question: And the Potency [3]?
Answer: Its Potency is “inactive”.

Question: What does the source list for `CNc1ccc([N+](=O)[O-])cc1`?
Answer: Potency [4]: 35.7 µM (active); Potency [2]: inactive; Potency [3]: inactive

Question: With `C=CCn1c(=O)n(CC=C)c(=O)n(CC=C)c1=O` as the compound, how does the Potency [4] read?
Answer: Its Potency is 31.6 µM (active).

Question: What about the Potency [2] of the same compound?
Answer: Its Potency is “inactive”.

Question: What about the Potency [3] of the same compound?
Answer: Its Potency is 2.82 µM (active).

Question: With `O=C1NC(=O)[C@@H]2CC=CC[C@H]12` as the compound, how does the Potency [2] read?
Answer: The Potency was “inactive”.

Question: `CCCCCCCCCCOC(=O)c1ccccc1C(=O)OCCCCCCCC` was tested. Which Potency [4] did it give?
Answer: Its Potency is “inactive”.

Question: What about the Potency [2] of the same compound?
Answer: The Potency was “inactive”.

Question: And the Potency [3]?
Answer: The Potency was “inactive”.

Question: How did the Potency [2] turn out when `CCCC(=O)OC(C)(C)Cc1ccccc1` was run?
Answer: Its Potency is “inactive”.

Question: Which results are given for `COCCOc1cc2cc(C(=O)NC3CCN(C(C)C)CC3)n(CC(=O)Nc3ccc(Cl)cn3)c2cn1`?
Answer: Potency [2]: inactive; Potency [3]: inactive
